Most compounds without a hit are left out; they make up all but 6.8% or so of the library.
C diff HTS: inhibitors of Clostridium difficile growth; hit rate 0.25% among 86,000; growth activity, negative = inhibition, % at 16 µg/mL (by protocol); Clostridium difficile clinical isolate growth, OD600, 24 h; hits give low values;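 active means mean growth activity at or below -80% and every replicate also at or below -80%; inconclusive means mean at or below -80% but some replicate above -80%; inactive means mean growth activity above -80%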
Pf Dd2 growth: P. falciparum Dd2 growth inhibition; SYBR Green, 72 h; hits give low values; activity change, % at 10 µM; hit rate 2.3% among 94,000; AID 1159554; in the data active means activity change below about -80%; inconclusive means no clear call, values can overlap the other calls
T cruzi growth-1: inhibitors of T. cruzi proliferation; T. cruzi beta-gal in NIH3T3, GalScreen luminescence, 90 h; inhibition, % at 8.34 µM; hit rate 5.9% among 77,000; AID 624255;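 active means mean inhibition above about 93%, with at least 55% of replicates each passing it, limit read from the data, passing the limit was not always enough; inconclusive means only one of those two conditions holds; inactive means neither condition holds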
T cruzi growth-2: inhibitors of T. cruzi proliferation; shares compounds with T cruzi growth-1; T. cruzi beta-gal in NIH3T3, GalScreen luminescence, 90 h; inhibition, % at 8.35 µM; hit rate 72% among 5,600; AID 651739;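 active means mean replicate inhibition above about 95% and at least 55% of replicates individually reaching it, limit read from the data; inconclusive means only one of the two criteria is met; inactive means neither criterion is met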
T cruzi growth-3: Trypanosoma cruzi proliferation inhibition; shares compounds with T cruzi growth-1; T. cruzi beta-gal in NIH3T3, GalScreen luminescence, 90 h; inhibition, % at 2.09 µM; hit rate 21% among 5,600;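 active means mean inhibition above about 95%, with at least 55% of replicates also reaching it, limit read from the data; inconclusive means meets just one of the two conditions; inactive means meets neither condition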
NIH3T3 tox: NIH/3T3 (mouse) viability loss; shares compounds with T cruzi growth-1; AID 651742; hit rate 14% among 5,600; NIH/3T3 viability, CellTiter-Glo ATP luminescence, 90 h; cytotoxicity (signal decrease), % at 8.35 µM;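 active means mean signal decrease across replicates above about 35% based on untreated-well scatter, with enough replicates individually passing, limit read from the data; inconclusive means no rule stated though some were filed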
NIH3T3 tox 2: kills mouse NIH/3T3 fibroblasts | shares compounds with T cruzi growth-1 | NIH/3T3 viability, CellTiter-Glo ATP luminescence, 90 h | inhibition, % at 24.9 µM | hit rate 56% among 5,600 | AID 651744;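 active means mean loss of cell viability signal at or above a set limit, and enough replicates individually reaching it; inconclusive means meets only the mean limit or only the replicate share; inactive means meets neither condition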
Of the large screens only hits and unclear results are named; the others gave an inactive call (follow-up assays come after a bar, where shown); ! = not active in a repeat.

COc1cccc(S(=O)(=O)Nc2ccc3c(c2)[C@H]2C[C@@H](CC(=O)NC4CCCCC4)O[C@H](CO)[C@H]2O3)c1	none
CCCN1[C@@H]2c3ccc(C4=CCCCC4)c(=O)n3C[C@H]1[C@H](CO)[C@H]2C(=O)NCCc1ccncc1	none (no result: T cruzi growth-1)
COc1ccc(S(=O)(=O)N(C)C[C@@H]2OCc3ccccc3-c3c(n(C)c4ccccc34)C(=O)N([C@@H](C)CO)C[C@H]2C)cc1	none (no result: C diff HTS)
COc1ccc(CN(C)C[C@@H]2OCCCC[C@@H](C)Oc3ccc(NS(=O)(=O)c4ccc(Cl)cc4)cc3C(=O)N([C@H](C)CO)C[C@H]2C)cc1	T cruzi growth-1 inconclusive | T cruzi growth-2 105 | T cruzi growth-3 inactive | NIH3T3 tox inactive | NIH3T3 tox 2 103
C[C@H](CO)N1C[C@H](C)[C@H](CN(C)S(=O)(=O)c2ccc(F)cc2)Oc2ncc(C#Cc3ccc(C(F)(F)F)cc3)cc2C1=O	T cruzi growth-1 112 | T cruzi growth-2 105 | T cruzi growth-3 103 | NIH3T3 tox inactive | NIH3T3 tox 2 35
CO[C@@H]1CN(C)C(=O)c2ccc(NC(=O)NC(C)C)cc2OC[C@@H](C)N(Cc2ccccn2)C[C@H]1C	none (no result: T cruzi growth-1)
O=C(C[C@@H]1CC[C@H]2[C@@H](COC[C@@H](O)CN2C(=O)c2ccccn2)O1)NC1CCC1	none (no result: T cruzi growth-1)
CC(C)CC#Cc1ccc([C@H]2[C@@H](CO)N3CCCCN(C(=O)Nc4ccccc4)C[C@@H]23)cc1	T cruzi growth-1 106 | T cruzi growth-2 98 | T cruzi growth-3 103 | NIH3T3 tox inactive | NIH3T3 tox 2 87
COc1ccccc1-c1ccc([C@@H]2[C@@H](C#N)N(C(=O)CN(C)C)[C@H]2CO)cc1	none
C[C@H](CO)N1C[C@H](C)[C@@H](CN(C)C(=O)Nc2ccc(C(F)(F)F)cc2)Oc2ccc(NC(=O)Cc3cn(C)c4ccccc34)cc2C1=O	none
CCCNC(=O)N1[C@@H](CO)[C@H](c2ccccc2)[C@@H]1CNC(=O)c1cccc(F)c1	T cruzi growth-1 102 | T cruzi growth-2 inactive | T cruzi growth-3 inactive | NIH3T3 tox inactive | NIH3T3 tox 2 inactive
C[C@H]1CN([C@@H](C)CO)C(=O)c2cccc(NC(=O)c3ccncc3)c2O[C@@H]1CN(C)C(=O)Nc1ccc(C(F)(F)F)cc1	none
C[C@@H]1CCCCO[C@@H](CN(C)S(=O)(=O)c2ccc(Cl)cc2)[C@H](C)CN([C@@H](C)CO)C(=O)c2cc(NC(=O)NC3CCCCC3)ccc2O1	T cruzi growth-1 100 (no result: Pf Dd2 growth) | T cruzi growth-2 111 | T cruzi growth-3 inactive | NIH3T3 tox inactive | NIH3T3 tox 2 inactive
O=C(C[C@H]1CC[C@@H]2[C@H](COC[C@@H](O)CN2Cc2nccs2)O1)NCc1ccc(Cl)cc1	none (no result: C diff HTS)
C[C@H]1CCCCO[C@@H](CN(C)Cc2ccccc2)[C@@H](C)CN([C@@H](C)CO)C(=O)c2cc(NC(=O)Nc3cccc4ccccc34)ccc2O1	T cruzi growth-1 109 | T cruzi growth-2 inconclusive | T cruzi growth-3 100 | NIH3T3 tox inactive | NIH3T3 tox 2 38
OC[C@@H]1[C@H](c2ccc(C#Cc3ccccc3)cc2)[C@H]2CN(CC3CCOCC3)CCCCN12	T cruzi growth-1 117 | T cruzi growth-2 100 | T cruzi growth-3 inactive | NIH3T3 tox inactive | NIH3T3 tox 2 105
O=C(CN1CCOCC1)N1CCCCN2[C@H](CO)[C@@H](c3ccc(C#Cc4ccccc4F)cc3)[C@@H]2C1	none
CCNC(=O)[C@@H]1[C@@H](CO)[C@@H]2Cn3c(cccc3=O)[C@H]1N2C(=O)c1ccc(F)cc1	none (no result: T cruzi growth-1)
COc1ccccc1CNC(=O)C[C@H]1CC[C@H]2[C@@H](COC[C@@H](O)CN2Cc2ccc3c(c2)OCO3)O1	none
Cn1cnc(S(=O)(=O)N2CCCCN3[C@H](C2)[C@@H](c2ccc(C#CC4CC4)cc2)[C@@H]3CO)c1	none
COc1ccc(CN(C)C[C@H]2OCCCC[C@H](C)Oc3ccc(NS(=O)(=O)c4ccccc4)cc3C(=O)N([C@H](C)CO)C[C@H]2C)cc1	T cruzi growth-1 102 | T cruzi growth-2 108 | T cruzi growth-3 inactive | NIH3T3 tox inactive | NIH3T3 tox 2 inconclusive
COc1ccc(-c2ccc([C@H]3[C@@H](CO)N4CCCCN(CC5CCOCC5)C[C@@H]34)cc2)cc1	T cruzi growth-1 99 | T cruzi growth-2 inconclusive | T cruzi growth-3 inactive | NIH3T3 tox inconclusive | NIH3T3 tox 2 78
C[C@@H]1CN([C@H](C)CO)C(=O)c2cc(NC(=O)CCC(F)(F)F)ccc2O[C@H]1CN(C)CC1CCCCC1	T cruzi growth-1 101 | T cruzi growth-2 inactive | T cruzi growth-3 inactive | NIH3T3 tox inactive | NIH3T3 tox 2 inactive
CCCNC(=O)C[C@@H]1CC[C@H]2[C@H](COc3ccc(NC(=O)NC(C)C)cc3C(=O)N2C)O1	none
C[C@H](CO)N1C[C@H](C)[C@@H](CN(C)C(=O)Nc2cccc3ccccc23)OCCCC[C@H](C)Oc2ccc(NC(=O)Nc3ccccc3)cc2C1=O	none
C[C@@H]1CCCCO[C@H](CN(C)C(=O)C2CCCCC2)[C@@H](C)CN([C@H](C)CO)C(=O)c2cc(NC(=O)Nc3cccc4ccccc34)ccc2O1	T cruzi growth-1 inconclusive | T cruzi growth-2 102 | T cruzi growth-3 inactive | NIH3T3 tox inactive | NIH3T3 tox 2 inactive
CCS(=O)(=O)N1[C@H](CO)[C@H](c2ccc(-c3cccc(F)c3)cc2)[C@@H]1C#N	none
CCN1[C@@H]2c3ccc(C4=CCCCC4)c(=O)n3C[C@H]1[C@H](CO)[C@H]2C(=O)NCc1ccccn1	none
C[C@H](CO)N1C[C@H](C)[C@@H](CN(C)Cc2ccc(Cl)c(Cl)c2)Oc2c(NC(=O)c3ccncc3)cccc2C1=O	none
COc1ccc2c3c(n(C)c2c1)[C@H](CO)N(CC1CCOCC1)CC31CCN(Cc2nccs2)CC1	none (no result: T cruzi growth-1)
Cc1noc(C)c1S(=O)(=O)N(C)C[C@H]1OCc2ccccc2-c2c(n(C)c3ccccc23)C(=O)N([C@@H](C)CO)C[C@H]1C	Pf Dd2 growth -89

From PubChem
